TDP-43 yeast inh: rescues yeast growth from TDP-43 toxicity; TDP-43 expressing yeast growth rescue, BacTiter-Glo, 24 h; Potency, µM (highest dose often 46.1 µM), without a hit: at the highest dose growth rescue (activation), usual class: activators; hit rate 1.8% among 410,000; AID 652104; also: % of control where 0% means no effect; nearly all actives have a fitted effect of over 50% in size
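In this qHTS, compounds that restore growth of yeast expressing TDP-43 appear as activators. Cells (OD600=0.02, galactose medium, raffinose-pregrown) are incubated with compound 24 hr at 30 deg C and growth is quantified by BacTiter-Glo.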
aSyn rescue: alpha-synuclein toxicity inhibition in yeast | Yeast expressing alpha-synuclein, growth rescue, BacTiter-Glo, 24 h | Potency, µM (highest dose often 46.1 µM), without a hit: top-dose growth rescue (activation), actives largely listed as activators | hit rate 0.14% among 370,000; also: % of control where 0% means no effect; nearly all actives have a fitted effect of over 65% in size
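Rescue of yeast growth: cells expressing toxic alpha-synuclein, induced in galactose at OD600 0.02, incubated with compound 24 h at 30 C. ATP luminescence quantified growth; inhibitors of toxicity appear as activators.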
Abeta yeast res: compounds reversing amyloid beta toxicity in yeast | yeast expressing A-beta42, growth rescue, OD600, 48 h; response scale: 0% DMSO, 100% iron-clioquinol control | Potency, µM (doses to about 46.1 µM), most hits filed as activators | hit rate 0.063% among 410,000 | AID 1347071; also: nearly all actives have a fitted effect of over 55% in size
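Yeast A-beta toxicity model in growth medium with pinned compounds, 48 h at 30 C; growth read as absorbance at 600 nm. Normalized to FeCl3/clioquinol equimolar mix (positive) and DMSO (negative).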
ERG Ets-DNA blk: inhibitors of human ERG Ets domain-DNA interaction | fluorescence polarization, His-ERG Ets domain / labelled DNA | AID 624246 | hit rate 0.028% among 370,000 | P11308 | Potency, µM (doses to about 76.9 µM), without a hit: top-dose FP activity, negative = inhibition, hits mostly inhibitors; active = well fitted inhibition curve with a large enough effect in the polarisation, with a control signal flat; inconclusive = small, poorly fitted or top-dose-only effect, or effect the other way, or a change in a side signal; inactive = no such curve, though single readings can be large or run the other way; the % refers to the polarisation;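 also: polarization taken with two DNA probes labelled with fluorescein and Texas red; % of control where 0% means no effect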
Target sequence (P11308 whole entry, looked up, the tested form may be a part): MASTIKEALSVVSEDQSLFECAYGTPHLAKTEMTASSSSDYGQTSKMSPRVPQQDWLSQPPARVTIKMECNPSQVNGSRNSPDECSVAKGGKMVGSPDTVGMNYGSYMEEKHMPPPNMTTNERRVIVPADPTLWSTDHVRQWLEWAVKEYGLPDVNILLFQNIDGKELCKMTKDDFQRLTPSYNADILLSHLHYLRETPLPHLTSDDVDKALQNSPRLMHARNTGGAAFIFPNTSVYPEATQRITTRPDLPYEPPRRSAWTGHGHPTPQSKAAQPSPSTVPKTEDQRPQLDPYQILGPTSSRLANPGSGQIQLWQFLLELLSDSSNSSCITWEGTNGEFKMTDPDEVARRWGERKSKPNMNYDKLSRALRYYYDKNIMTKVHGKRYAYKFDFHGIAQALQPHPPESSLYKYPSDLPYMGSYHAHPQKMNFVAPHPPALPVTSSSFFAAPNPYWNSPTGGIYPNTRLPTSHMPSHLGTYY
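His-tagged ERG Ets domain (1 uM in the protein solution; 300mM KCl, 50mM Tris-HCl, 1mM EDTA, 1mM DTT, pH 7.5) received compound, then a probe mix of 5 nM fluorescein-DNA and 100nM Texas-615-DNA. Fluorescence polarization was read for both dyes.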
Mito fusion yeast: inhibitors of mitochondrial division or activators of mitochondrial fusion. AID 485298. Potency, µM (series often up to 46.1 µM), without a hit: at the top dose growth rescue (activation), actives largely listed as activators. S. cerevisiae fusion-defective mutant growth rescue, CellTiterGlo 48 h. hit rate 0.23% among 320,000; also: % of control where 0% means no effect; nearly all actives have a fitted effect of over 45% in size
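Read-out: ATP-based luminescence (CellTiterGlo, 10 min ambient) reporting growth of fusion-defective ts yeast after 48 hours at 37C on glycerol/ethanol YPEG medium in the presence of compound.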
FUS suppressor: suppressors of FUS proteinopathy in yeast; S. cerevisiae FUS-expressing, growth rescue, OD600, 24 h; Potency, µM (doses to about 76.6 µM), hits mostly activators; hit rate 0.24% among 390,000; AID 1347120;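 also: plate controls were DMSO vehicle for no effect and reference control for full effect; nearly all actives have a fitted effect of over 55% in size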
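Yeast expressing FUS under galactose induction, OD 0.005 in 2% galactose medium; compounds in a dilution series, 24 h at 30C. Growth rescue by absorbance at 600 nm; CP55940 positive control, DMSO negative.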
An asterisk follows results filed as active; i = inactive; ? = inconclusive; nt = no result given; [ ] = another dose, or the depositor's remark. An excerpt weighted towards active compounds, which were near 2.2% of everything screened. Unless noted, calls follow the shape of the dose curve; as a rule, active = well fitted curve in the direction sought with a large enough effect; inconclusive = small, poorly fitted or top-dose-only effect, or another doubt; inactive = no such curve, though single readings can be large; an effect the other way counts as inactive or inconclusive. Potency is read from the fitted curve at half-maximal effect.

SMILES	TDP-43 yeast inh	aSyn rescue	Abeta yeast res	ERG Ets-DNA blk	Mito fusion yeast	FUS suppressor
CC(=C1SC(=S)NC1=O)c1ccccc1	13µM*	-12%	i	0%	nt	nt
CCOC(=O)Nc1ccc([N+](=O)[O-])cc1OC	15%	2%	i	-12%	nt	i
COc1ccc(OC)c(S(=O)(=O)Nc2ccc(C(=O)Nc3cc(C)on3)cc2)c1	nt	nt	nt	nt	nt	i
COc1cc(OC)nc(-n2ncc(Br)c(Br)c2=O)n1	11µM*	9%	i	14%	?	i
CCOc1ccccc1N1CCN(C(=O)c2ccccc2)CC1	15%	-3%	i	1%	9%	i
CCc1n[nH]c(=S)n1/N=C/c1ccc(N(C)c2ccccc2)cc1	?	-7%	?	5µM*	10%	?
Cc1c(Cl)cccc1NC(=S)NCCc1ccc(C(F)(F)F)cc1	14µM*	-1%	?	-4%	-3%	i
O=C(Nc1cccc(F)c1)O[C@@H]1CC[C@@]23CCCN2C(=O)CCC[C@H]3C1	nt	nt	nt	nt	nt	i
Cc1cc(C)cc(-n2c(SCC(=O)Nc3ccccc3)nc3c(oc4ccccc43)c2=O)c1	14%	nt	i	-2%	nt	i
COC(=O)CC1(c2cccc3ccccc23)C(=O)c2ccccc2C1=O	22µM*	6%	i	-1%	5%	i
Cc1ccc(-c2nnn3c2nc(NCCc2ccccc2)c2ccccc23)cc1	10%	nt	i	0%	nt	i
CCOC(=O)N1CCN(C(=O)C[C@@H]2C[C@@]3(C(=O)OC)CCCCC=C3N(Cc3ccc(Cl)cc3Cl)C2=O)CC1	22µM*	19%	i	nt	nt	?
S=c1[nH]nc(COc2ccccc2)n1/N=C/c1ccc(Cl)cc1	11%	4%	i	-1%	-4%	i
CC(=O)Nc1ccc(NC(=O)/C=C/c2ccc3c(c2)OCO3)cc1	-15%[9.22 µM]	0%	i	3%	-4%	i
NNC(=O)c1[nH]c2ccc([N+](=O)[O-])cc2c1-c1ccccc1	7%	-4%	i	-6%	-12%	i
CCOc1ccc(CCNC(=O)c2cn(CC)c3ccc(S(=O)(=O)N4CCCCCC4)cc3c2=O)cc1OCC	24%	nt	i	1%	nt	?
Cc1ccc(CCNS(=O)(=O)c2ccc(C)cc2)cc1	16µM*	nt	i	6%	8%	i
COc1ccc(-c2csc(C(O)c3ccc(OC)cc3)n2)cc1 (centres undefined)	?	?	i	nt	nt	i
Cc1ccc2oc(C(=O)Nc3c(C(=O)Nc4ccccc4)oc4ccccc34)cc(=O)c2c1	24%	nt	i	1%	nt	i
COc1ccc(-c2nn(-c3ccc(C)cc3)c3c2cnc2ccc(C)cc23)cc1OC	22%	nt	i	12%	nt	i
Cc1cccc(NC(=O)CSCC(=O)N(C)CCOc2ccc(Cl)cc2)c1	13µM*	-2%	i	-4%	-3%	i
COc1cccc(NC(=O)Nc2ccc(C(C)(C)C)cc2)c1	?	-10%	i	14%	-1%	i
Cc1cccc(/C=N/NC(=O)c2cc3c(s2)-c2ccccc2CC3)c1	?	24%	i	-9%	11µM*	i
Cc1ccc(C)c(S(=O)(=O)c2nnn3c2nc(N2CCCCC2)c2sccc23)c1	10%	nt	i	3%	nt	i
CCOc1ccc(NC(=O)CC2C(=O)N(c3ccc(F)cc3)C(=O)N2Cc2ccc(OC)c(OC)c2)cc1 (centres undefined)	8%	nt	i	-3%	nt	i
SMILES	TDP-43 yeast inh	aSyn rescue	Abeta yeast res	ERG Ets-DNA blk	Mito fusion yeast	FUS suppressor
COc1cccc(NC(=O)COC(=O)c2nc(Cl)ccc2Cl)c1	16µM*	8%	i	-10%	4%	i
CC(=O)c1ccc(NC(=O)c2c(C)nn(-c3ccccc3)c2Cl)cc1	11µM*	8%	i	-3%	2%	i
O=C(N[C@H]1C/C=C\C[C@H](CC(=O)N(CCO)Cc2ccccc2)C(=O)N[C@H](Cc2c[nH]c3ccccc23)COC1=O)OCC1c2ccccc2-c2ccccc21	6%	2%	i	3%	nt	22µM*
CC1=C(C(=O)Nc2ccccc2)C(c2cccc(Cl)c2)n2nc(SCC(=O)c3ccc(C)cc3)nc2N1 (centres undefined)	14%	nt	i	3%	nt	i
CCc1ccc(OCC(=O)NNC(=O)c2cnccn2)c(Br)c1	25µM*	?	25µM*	-5%	-1%	i
Cc1sc2ncnc(N(C)C3CCCCC3)c2c1C	16µM*	5%	i	6%	-1%	i
CC(C)(C)N(Cc1ccccc1)C(=O)CSc1ncn[nH]1	-23%	-4%	i	1%	32µM*	i
COc1ccc(S(=O)(=O)NCCc2cn3cccc(C)c3n2)cc1OC	18%	-2%	i	2%	0%	i
O=[N+]([O-])c1ccc(N/N=C2\CC3CC=CC23)c([N+](=O)[O-])c1 (centres undefined)	35µM*	3%	i	-10%	18%	i
O=C(O)CN(c1cccc(C(F)(F)F)c1)S(=O)(=O)c1ccccc1	-10%	-4%	i	-9%	5%	i
CCN(CC)c1ccc(NC(=O)CN2CCN(S(=O)(=O)c3ccc(C(C)C)cc3)CC2)cc1	22%	nt	i	0%	-2%	i
O=C(c1cc(-c2ccc(Cl)cc2)on1)N1CCN(c2ccc(F)cc2)CC1	-14%	8%	i	-1%	1%	i
CCOC(=O)N1CCC(N2C(=O)c3ccccc3C2Nc2ccccc2C)CC1 (centres undefined)	10%	3%	i	-4%	3%	i
CC(C)(C)C(=O)O/N=C1/C(=O)N(c2ccccc2)c2ccccc21	?	7.1µM*	i	-4%	5%	i
Cc1cc(S(=O)(=O)Nc2noc3ccccc23)ccc1F	11µM*	-22%	i	-7%	-1%	i
Cc1ccc(-c2ccc(CN3C(C)C(=O)N(Cc4cn(Cc5ccco5)nn4)CCS3(=O)=O)cc2)c(C)c1 (centres undefined)	35µM*	?	i	nt	nt	?
COc1cccc2cc(C(=O)Nc3ccc(CC(=O)O)cc3)c(=O)oc12	25%	-17%	i	4%	nt	i
O=C(O)c1cc2ccccc2c2cc(Br)ccc12	-4%	15%	i	-1%	11µM*	i
Cc1nc([N+](=O)[O-])c(Br)n1CC(=O)c1ccc(Br)cc1	11µM*	7%	i	6%	-3%	i
O=C(NCC1CCCO1)c1cc2c([nH]c3ccccc32)c(-c2cccc(Cl)c2)n1 (centres undefined)	20µM*	0%	i	5%	6%	?

Bioassay records: PubChem, National Center for Advancing Translational Sciences (NCATS)
